Reference: PubChem BioAssay (NCI)
Compounds without any hit were thinned out: in the full panel of roughly 83,000, 20% have a hit.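 A percent growth of 40 corresponds to 60% growth inhibition; 0 means no net growth; -100 means all cells died. Active threshold: below 10.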 Calls of active or inactive are those of the source.

Columns and labels:
Test in all cases: NCI-60 one-dose screen, 48 h (100 = growth as untreated, 0 = no growth, -100 = all killed)
Details in all cases: 10 µM unless noted
NCI-H23 lung = tested on: NCI-H23 lung
NCI-H226 lung = tested on: NCI-H226 lung
NCI-H322M lung = tested on: NCI-H322M lung
HOP-62 NSCLC = tested on: HOP-62 NSCLC
NCI-H460 lung = tested on: NCI-H460 lung
HOP-92 NSCLC = tested on: HOP-92 NSCLC
NCI-H522 lung = tested on: NCI-H522 lung
786-0 renal = tested on: 786-0 renal
COLO 205 colon = tested on: COLO 205 colon
A549/ATCC NSCLC = tested on: A549/ATCC NSCLC

Measured: growth

O=C(N/N=C/c1ccc(N(CCCl)CCCl)cc1)c1cccc2ccccc12
inactive: NCI-H23 lung 85.7% | NCI-H226 lung 74.3% | NCI-H322M lung 102% | HOP-62 NSCLC 59.5% | NCI-H460 lung 47% | HOP-92 NSCLC 55.5% | NCI-H522 lung 47.9% | 786-0 renal 74.2% | COLO 205 colon 86.3%

CCC1CN1CCCCN1CC1CC (stereo not drawn)
inactive: NCI-H23 lung 104% | NCI-H226 lung 98.3% | NCI-H322M lung 96.7% | HOP-62 NSCLC 113% | NCI-H460 lung 113% | HOP-92 NSCLC 116% | NCI-H522 lung 95.6% | 786-0 renal 104% | COLO 205 colon 112%

COc1cc2c(cc1OCCCCn1c(-c3cccs3)nc3ccccc31)N=C[C@@H]1CCCN1C2=O
active: NCI-H23 lung -37.9% | NCI-H226 lung -34.7% | NCI-H322M lung -30.5% | NCI-H460 lung -4.31% | HOP-92 NSCLC -64.6% | NCI-H522 lung -27.4% | A549/ATCC NSCLC -7.19% | 786-0 renal 1.78% | COLO 205 colon -73.5%
inactive: HOP-62 NSCLC 17.7%

COC(=O)[C@@H](C)C[C@H](Cc1ccccc1)NC(=O)c1nc([C@@H](C[C@H](C(C)C)N(C)C(=O)[C@@H](NC(=O)[C@H]2C[C@H](O)CCN2C)C(C)C)OC(C)=O)sc1C(C)C
inactive: NCI-H23 lung 23.8% | NCI-H322M lung 26.5% | HOP-92 NSCLC 25%
active: NCI-H226 lung -35.5% | HOP-62 NSCLC 1.87% | NCI-H460 lung 2.31% | NCI-H522 lung -21.9% | 786-0 renal 3.94% | COLO 205 colon -65.9%

COC(=O)CCC1=C(C)c2cc3[n-]c(cc4nc(cc5[n-]c(cc1n2)c(CCC(=O)OC)c5C)C=C4C)cc3C.[Cd+2]
inactive: NCI-H23 lung 19.1% | NCI-H226 lung 19.8% | NCI-H322M lung 95.5% | HOP-62 NSCLC 65.7% | 786-0 renal 75.2% | COLO 205 colon 22.4%
active: NCI-H460 lung -27.3% | HOP-92 NSCLC 3.42% | NCI-H522 lung -70.1%

O=[N+]([O-])c1c(Br)sc(Br)c1[N+](=O)[O-]
active: NCI-H522 lung -72.9% | 786-0 renal -36% | COLO 205 colon -77.7%
inactive: NCI-H23 lung 37.3% | NCI-H226 lung 87.8% | NCI-H322M lung 84.9% | HOP-62 NSCLC 75.2% | NCI-H460 lung 75.1% | HOP-92 NSCLC 43%

N/C(=N/N=C/c1ccncc1)N[N+](=O)[O-]
inactive: NCI-H23 lung 99.5% | NCI-H226 lung 99.2% | NCI-H322M lung 99.5% | HOP-62 NSCLC 89.3% | NCI-H460 lung 112% | HOP-92 NSCLC 115% | NCI-H522 lung 101% | A549/ATCC NSCLC 98.3% | COLO 205 colon 102%

O=c1[nH]c2ccc([N+](=O)[O-])cc2c(=O)o1
inactive: NCI-H23 lung 101% | NCI-H226 lung 108% | NCI-H322M lung 97.6% | HOP-62 NSCLC 103% | NCI-H460 lung 103% | HOP-92 NSCLC 79.5% | NCI-H522 lung 100% | 786-0 renal 112% | COLO 205 colon 109%

CC(=O)O[C@H](C[C@H](C(C)C)N(C)C(=O)[C@@H](NC(=O)[C@H]1CCCN1C)C(C)C)c1nc(C(=O)N[C@@H](Cc2ccccc2)C[C@H](C)C(=O)O)c(C)s1
inactive: NCI-H23 lung 30.3% | NCI-H226 lung 54.8% | NCI-H322M lung 52% | HOP-62 NSCLC 29.7% | HOP-92 NSCLC 16.5% | 786-0 renal 22.4%
active: NCI-H460 lung 5.67% | NCI-H522 lung -24.7% | COLO 205 colon -63.2%

C[C@@H]1C[C@@]2(C)[C@@H](CC[C@@H]3[C@@H]2CC[C@]2(C)C(=O)CC[C@@H]32)CC1=O
inactive: NCI-H23 lung 104% | NCI-H226 lung 102% | NCI-H322M lung 96.1% | HOP-62 NSCLC 78.9% | NCI-H460 lung 108% | HOP-92 NSCLC 71.7% | NCI-H522 lung 91.9% | 786-0 renal 93.2% | COLO 205 colon 99.5%

C[n+]1c(/C=C/c2ccc(N(CCCl)CCCl)cc2)sc2ccccc21
inactive: NCI-H23 lung 44.9% | NCI-H226 lung 73.7% | NCI-H322M lung 95% | HOP-62 NSCLC 52.2% | NCI-H460 lung 20.7% | HOP-92 NSCLC 61.9% | NCI-H522 lung 16.4% | 786-0 renal 50.3% | COLO 205 colon 32.2%

c1ccc(COc2ccc3[nH]cc(CCN(Cc4ccccc4)Cc4ccccc4)c3c2)cc1
inactive: NCI-H23 lung 77.5% | NCI-H226 lung 73.8% | NCI-H322M lung 100% | HOP-62 NSCLC 99.4% | NCI-H460 lung 91.6% | HOP-92 NSCLC 81.6% | NCI-H522 lung 82.9% | 786-0 renal 91.9% | COLO 205 colon 101%

C=C1C(=O)O[C@H]2[C@H]1CC/C(COC(=O)C(=O)c1cn(Cc3ccccc3)c3ccccc13)=C\CC[C@@]1(C)O[C@@H]21
active: NCI-H23 lung -51.7% | NCI-H226 lung -70.3% | NCI-H322M lung -25.6% | HOP-62 NSCLC 2.07% | NCI-H460 lung -11.4% | HOP-92 NSCLC -46.7% | NCI-H522 lung -69% | 786-0 renal -75.3% | COLO 205 colon -52.4%

O=C1C=C(N2C3C4CCC(C4)C32)C(=O)C=C1c1ccccc1 (stereo not drawn)
inactive: NCI-H23 lung 106% | NCI-H226 lung 107% | HOP-62 NSCLC 108% | NCI-H460 lung 90.2% | HOP-92 NSCLC 96.9% | NCI-H522 lung 51% | A549/ATCC NSCLC 94.9% | 786-0 renal 102% | COLO 205 colon 115%

CN[C@@]1(c2ccccc2Cl)CCCC[C@@H]1NCC1CCCO1 (stereo partly drawn)
inactive: NCI-H23 lung 97.4% | NCI-H226 lung 97.8% | HOP-62 NSCLC 97.4% | NCI-H460 lung 110% | HOP-92 NSCLC 92% | NCI-H522 lung 91.3% | A549/ATCC NSCLC 98% | 786-0 renal 97.7% | COLO 205 colon 109%

O=C1OCCC1Br (stereo not drawn)
inactive: NCI-H23 lung 103% | NCI-H226 lung 103% | HOP-62 NSCLC 105% | NCI-H460 lung 105% | HOP-92 NSCLC 85.6% | NCI-H522 lung 83.9% | A549/ATCC NSCLC 99.8% | 786-0 renal 106% | COLO 205 colon 120%

CCOC(=O)[C@@H](C)C[C@H](Cc1ccccc1)NC(=O)c1csc([C@@H](C[C@H](C(C)C)N(C)C(=O)[C@@H](NC(=O)[C@H]2CCCCN2C)C(C)(C)C)OC(C)=O)n1
inactive: NCI-H23 lung 24.5% | NCI-H226 lung 55.2% | HOP-62 NSCLC 11.8% | HOP-92 NSCLC 28.5% | A549/ATCC NSCLC 10.3%
active: NCI-H460 lung 6.23% | NCI-H522 lung -40.3% | 786-0 renal 4.58% | COLO 205 colon -75.6%

C/C1=C/C(=O)O[C@@H]2C[C@@H](CC[C@H](C)/C=C\C=C\CC1)O[C@@](O)([C@@H]1CSC(=O)N1CO)C2
active: HOP-62 NSCLC -25.7% | HOP-92 NSCLC -82.5% | NCI-H522 lung -52.3% | 786-0 renal 6.79% | COLO 205 colon -55.5%
inactive: NCI-H23 lung 13.9% | NCI-H322M lung 41.7% | NCI-H460 lung 26.9% | A549/ATCC NSCLC 20.3%

CN(C)C(=O)Oc1ccc(Br)cc1
inactive: NCI-H23 lung 102% | NCI-H226 lung 101% | HOP-62 NSCLC 93% | NCI-H460 lung 104% | HOP-92 NSCLC 107% | NCI-H522 lung 95.6% | A549/ATCC NSCLC 100% | 786-0 renal 98.6% | COLO 205 colon 102%

C=CC[n+]1ccc(-c2cc[n+](CC=C)cc2)cc1
inactive: NCI-H23 lung 78.8% | NCI-H226 lung 99% | HOP-62 NSCLC 83.7% | NCI-H460 lung 91.9% | HOP-92 NSCLC 111% | NCI-H522 lung 19.7% | A549/ATCC NSCLC 71.9% | 786-0 renal 109%
active: COLO 205 colon 9.91%

CC(=O)OC1CCC2(C)C(CCC3C2CC(=O)C2(C)C3CC(Sc3ccc(N(CCCl)CCCl)cc3)C2C(C)=O)C1 (stereo not drawn)
active: COLO 205 colon 9.14%
inactive: NCI-H23 lung 97.3% | NCI-H226 lung 83.7% | HOP-62 NSCLC 108% | NCI-H460 lung 32.5% | HOP-92 NSCLC 109% | NCI-H522 lung 83% | A549/ATCC NSCLC 55.6% | 786-0 renal 82.6%

OCCNC(Cc1ccccc1)c1ccc2c(c1)OCO2 (stereo not drawn)
inactive: NCI-H23 lung 100% | NCI-H226 lung 96.5% | HOP-62 NSCLC 77.7% | NCI-H460 lung 106% | HOP-92 NSCLC 73.1% | NCI-H522 lung 67.5% | A549/ATCC NSCLC 90.8% | 786-0 renal 95.5% | COLO 205 colon 91%

CC12CCC3C(CCC4=CC(=O)CCC43CF)C1CCC2=O (stereo not drawn)
inactive: NCI-H23 lung 106% | NCI-H226 lung 111% | HOP-62 NSCLC 124% | NCI-H460 lung 109% | HOP-92 NSCLC 114% | NCI-H522 lung 87.3% | A549/ATCC NSCLC 99.3% | 786-0 renal 106% | COLO 205 colon 135%

CC(C)=CCc1c(O)c(C(=O)CC(C)C)c(O)c2c(-c3ccccc3)cc(=O)oc12
inactive: NCI-H23 lung 26.8% | NCI-H226 lung 47.4% | HOP-62 NSCLC 84.2% | NCI-H460 lung 27.9% | NCI-H522 lung 31.5% | A549/ATCC NSCLC 54.6% | 786-0 renal 66.2% | COLO 205 colon 83.1%
active: HOP-92 NSCLC -13.2%

Brc1ccc2c(c1)c(-c1nc(-c3c[nH]c4ncccc34)cs1)cn2CCN1CCCCC1
inactive: NCI-H23 lung 89% | NCI-H226 lung 80% | HOP-62 NSCLC 88.7% | NCI-H460 lung 67.4% | HOP-92 NSCLC 37.1% | NCI-H522 lung 68.8% | A549/ATCC NSCLC 67.5% | 786-0 renal 53% | COLO 205 colon 37.7%

COC(=O)CCc1c[nH]c2ccc(N(CCCl)CCCl)cc12
inactive: NCI-H23 lung 31.1% | NCI-H226 lung 79% | HOP-62 NSCLC 47.5% | NCI-H460 lung 17.4% | HOP-92 NSCLC 84.4% | NCI-H522 lung 42.3% | A549/ATCC NSCLC 44% | 786-0 renal 24.8% | COLO 205 colon 68.8%

CC[C@H](C)[C@H](NC(=O)[C@H]1CCCCN1C)C(=O)N(C)[C@H](C[C@@H](OC(C)=O)c1cccc(C(=O)N[C@@H](Cc2ccccc2)C[C@H](C)C(=O)O)n1)C(C)C
active: HOP-62 NSCLC 1.64% | NCI-H460 lung 7.49% | NCI-H522 lung -12.8% | COLO 205 colon -66.1%
inactive: NCI-H23 lung 24.3% | NCI-H226 lung 19.7% | HOP-92 NSCLC 37% | A549/ATCC NSCLC 11.4% | 786-0 renal 23.1%

Cc1ccc(N2COOC3(OOC2)C2CC4CC(C2)CC3C4)cc1
inactive: NCI-H23 lung 89.5% | NCI-H226 lung 108% | HOP-62 NSCLC 93.1% | NCI-H460 lung 103% | HOP-92 NSCLC 95.5% | NCI-H522 lung 92.5% | A549/ATCC NSCLC 98.7% | 786-0 renal 96.1% | COLO 205 colon 110%
